# Dicer inh – inhibitors of human Dicer processing of pre-microRNA | hit rate 6% among 47,000 | AID 1347074 | z-score at 25 µM | cat-ELCCA pre-miR-21 Dicer processing, chemiluminescence; stronger effect = higher value | Q9UPY3; in the data active = z-score above about 3, passing the limit was not always enough;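 note: plate controls were vehicle for no effect and no enzyme for full effect; higher signal means more uncleaved substrate so more Dicer inhibition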
# * hit, by the source's call. This is one part of a sample in which hits are shown more often than they occur.
SMILES,Dicer inh
Oc1ccccc1C1=NN2C(C1)c1ccccc1OC2c1ccccc1 (stereo unspecified),2.54
Cc1ccc(C(=O)CSc2ncn[nH]2)c(C)c1,1.03
COc1ccc(OCC(=O)Nc2ncn[nH]2)cc1,0.28
CC[n+]1c(/C=C/N(C)c2ccccc2)sc2cc(NC(C)=O)ccc21,-0.58
CCC(CO)n1cc2c(c1-c1ccccc1)c(=O)n(C)c(=O)n2C (stereo unspecified),0.61
CC(=O)/C(N=Nc1ccc(C(C)C)cc1)=C(\C)O,0.77
FC(F)(F)c1cnc(N2CCCN(C(=S)Nc3ccc(Cl)c(Cl)c3)CC2)c(Cl)c1,-1.12
CSC(=NCc1c(N(C)C)cccc1N(C)C)NC#N,1.57
COc1ccccc1C1CCN(c2ccc(C3OCCCO3)cc2[N+](=O)[O-])CC1,0.03
CN(C)c1ccc(C2Nc3cccc4cccc(c34)N2)cc1,0.05
O=C1C(=O)N(c2ccc(Cl)cc2)C(=S)/C1=C(/Nc1ccc(Cl)cc1)c1ccccc1,-1.13
COc1cc(CNc2nc3c(C)cc(C)cc3s2)ccc1O,3.13*
O=S(=O)(c1ccc(Cl)cc1)N(CCc1ccccn1)c1ccccc1,-1.34
CCOC(=O)c1cnc(NCc2ccccc2)s1,-1.73
O=C(CCc1ccc(O)cc1)NNC(=S)NCCc1ccccc1,-0.71
COc1ccc(-c2nc3cc(NS(=O)(=O)c4ccccc4)ccc3o2)cc1Br,1.1
CCOC(=O)c1c(C)oc2ccc(OC(=O)N3CCOCC3)cc12,1.47
Cc1cc(C)c2c(c1)-c1cc(C)nn1C(c1ccc(N3CCOCC3)cc1)N2 (stereo unspecified),-1.64
CSc1c(-c2ccccn2)c(N)nn1C(=O)c1cccs1,-1.13
Cc1cccc(OCc2nn3c(-c4ccccc4Cl)nnc3s2)c1,-1.66
COc1ccc2nc(C)cc(Nc3ccc(Br)cc3)c2c1,5.05*
O=C1CC(=O)CC(c2cccc(C(F)(F)F)c2)C1,-2.76
COC(=O)c1cc(/C=C/C(=O)N(C(=O)NC2CCCCC2)C2CCCCC2)cn1C,0.64
O=C(O)CNc1ncnc2ccccc12,3.56*
COc1ccc(S(=O)(=O)N2CCCN(S(=O)(=O)c3ccc(OC)cc3)CC2)cc1,-0.5
SMILES,Dicer inh
O=C1C2C3c4ccccc4C(c4ccccc43)C2C(=O)N1CCO (stereo unspecified),4.64*
COc1ccc(C)cc1NC(c1cccnc1)c1ccc2cccnc2c1O (stereo unspecified),2.26
CCOC(=O)n1c(=O)oc2cc(S(=O)(=O)Nc3ccc(C)cc3)ccc21,1.14
O=C1c2oc3ccc(F)cc3c(=O)c2C(c2cccc(O)c2)N1Cc1ccc2c(c1)OCO2 (stereo unspecified),0.33
Cc1nn(C)c2sc(C(=O)NCc3ccc(N4CCN(C)CC4)cc3)cc12,0.3
Cc1nc2ccccc2c2c1C(=O)N(c1ccccc1C(=O)OCC(=O)C(C)(C)C)C2=O,4.71*
CCCn1c(Nc2nc3ccccc3n2C)nc2ccccc21,4.91*
COc1ccc(C(=O)N2CCSC2=S)cc1,0.68
O=C(Nc1ccc2oc(-c3cccc(Cl)c3)nc2c1)c1ccc([N+](=O)[O-])o1,7.04
Cc1ccc(C)n1CCN1CCN(C(=O)CSc2nc3ccccc3nc2N2CCOCC2)CC1,3.05*
COc1ccc(/C=C2/N=C(c3ccccc3)N(Cc3ccc(F)cc3)C2=O)cc1,3.87*
COC(=O)c1ccc(Oc2cc(C)nc(N)n2)cc1,0.85
C=C(C)c1cccc(C(C)(C)NC(=O)N2CCN(c3ccccn3)CC2)c1,1.35
CN(C)c1ncnc(Oc2ccc(Cl)cc2)c1[N+](=O)[O-],-0.04
O=C(Nc1cccc(C(F)(F)F)c1)Oc1ccc(F)cc1Cl,0.94
CCOC(=O)c1c(NC(=O)c2ccco2)sc2c1CCC(C)C2 (stereo unspecified),3.27*
COc1cc(NC(=O)N2c3ccccc3Sc3ccccc32)c(C(=O)O)cc1OC,2.81
Clc1ccc(OCc2nc(-c3ccc(Cl)cc3)no2)cc1,0.94
CC(C)S(=O)(=O)C/C(N)=N/OCc1cccc(Cl)c1,-2.81
C=CCSc1nnc2[nH]c(=O)cc(N)n12,5.19*
O=C(c1cnn2c1NC(c1ccc(F)cc1)CC2C(F)(F)F)N1CCCCC1 (stereo unspecified),0.98
CCC(=O)Nc1ccc(-c2nnc(C(F)(F)F)o2)cc1C,-1.72
CCOC(=O)Nc1sc(C)c(CC)c1C(N)=O,0.82
Cc1cc(=O)oc2cc(NC(=O)CSCC(=O)O)ccc12,0.55
O=C(NC(=O)N1CCc2c([nH]c3ccccc23)C1C(F)(F)F)c1ccccc1 (stereo unspecified),7.52*
SMILES,Dicer inh
O=[N+]([O-])c1ccc(N2CCCCCCC2)cc1,1.46
Nc1cc(-c2csc(-c3cccnc3)n2)nn1-c1ccc(Cl)cc1,0.7
CCOC(=O)c1ccc(N)c(N)c1,3.42*
Cn1c(=O)n(CC(=O)O)c(=O)c2c1nc1n2CCCN1c1cccc(Cl)c1,1.48
FC(F)(F)c1cccc(N=Cc2c(-c3ccccc3)nc3n2CCS3)c1,2.74
Cc1ccc(S(=O)(=O)Nc2cc(Cl)c3oc(=O)sc3c2)c(C)c1,11.9*
COc1ccc(Br)c(C(=O)CC#N)c1,1.1
C=CCOc1ccc2[nH]c(C)c(C(=O)OCC)c2c1,-0.95
O=C(CN(C1CCCCC1)S(=O)(=O)c1ccc(Br)cc1)N1CCc2ccccc2C1,-1.11

# Bioassay records deposited in PubChem by Center for Chemical Genomics, University of Michigan.
